# Source: the supplement of paper PMC9694430
# How the values were obtained:
# Experiment in all cases: thermal shift delta Tm vs DMSO control; higher = stronger stabilization (binding)
# Details in all cases: 12.5 µM; protein concentration 2 µM
# LOC_OS02G45750-cb003 = system: LOC_OS02G45750-cb003
# In short: (§1)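 The melting temperature shift given here is a triplicate mean, measured against protein that received only DMSO. Melting temperatures came from Boltzmann fits of differential scanning fluorimetry data on E. coli-expressed, purified rice kinase domain constructs. Each 19.5 μl well contained 2 μM kinase, 100 mM potassium phosphate pH 7.5, 150 mM NaCl, 10% glycerol, 5 × SYPRO Orange and compound in DMSO. Plates were scanned from 25°C to 95°C at 0.05°C/s.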
# LOC_OS02G54510-cb004 = system: LOC_OS02G54510-cb004
# In short: as §1
# LOC_OS03G04050-cb001 = system: LOC_OS03G04050-cb001
# In short: as §1
# LOC_OS03G12390-cb001 = system: LOC_OS03G12390-cb001
# In short: as §1
# LOC_OS03G27990-cb004 = system: LOC_OS03G27990-cb004
# In short: as §1
# LOC_OS03G50450-cb001 = system: LOC_OS03G50450-cb001
# In short: as §1
# LOC_OS03G50810-cb003 = system: LOC_OS03G50810-cb003
# In short: as §1
# LOC_OS04G35114-cb001 = system: LOC_OS04G35114-cb001
# In short: as §1
# LOC_OS04G38480-cb003 = system: T1, LOC_OS04G38480-cb003
# T1 sequence (whole entry): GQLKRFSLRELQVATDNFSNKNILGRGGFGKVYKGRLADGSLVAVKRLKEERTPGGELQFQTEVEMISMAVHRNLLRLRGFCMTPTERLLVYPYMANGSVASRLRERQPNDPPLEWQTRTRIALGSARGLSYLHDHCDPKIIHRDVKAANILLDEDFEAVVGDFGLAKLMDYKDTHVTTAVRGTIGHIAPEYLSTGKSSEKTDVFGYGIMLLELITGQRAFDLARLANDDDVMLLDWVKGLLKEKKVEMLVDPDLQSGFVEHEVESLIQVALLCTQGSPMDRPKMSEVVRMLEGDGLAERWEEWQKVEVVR
# In short: as §1
# LOC_OS04G41100-cb001 = system: T2, LOC_OS04G41100-cb001
# T2 sequence (whole entry): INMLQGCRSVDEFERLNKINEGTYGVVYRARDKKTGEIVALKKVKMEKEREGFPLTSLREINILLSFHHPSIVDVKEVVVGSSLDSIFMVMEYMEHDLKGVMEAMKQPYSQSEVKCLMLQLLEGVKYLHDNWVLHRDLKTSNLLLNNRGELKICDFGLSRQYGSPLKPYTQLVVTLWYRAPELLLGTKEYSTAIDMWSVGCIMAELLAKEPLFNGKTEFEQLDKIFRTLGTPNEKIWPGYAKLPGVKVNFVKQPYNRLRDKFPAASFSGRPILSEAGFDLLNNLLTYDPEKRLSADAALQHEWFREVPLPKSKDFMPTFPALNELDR
# In short: as §1
# LOC_OS04G57630-cb004 = system: LOC_OS04G57630-cb004
# In short: as §1
# LOC_OS05G07850-cb002 = system: LOC_OS05G07850-cb002
# In short: as §1
# LOC_OS05G16824-cb004 = system: LOC_OS05G16824-cb004
# In short: as §1
# LOC_OS05G28520-cb001 = system: LOC_OS05G28520-cb001
# In short: as §1
# LOC_OS05G30820-cb001 = system: LOC_OS05G30820-cb001
# In short: as §1
# LOC_OS05G43570-cb004 = system: LOC_OS05G43570-cb004
# In short: as §1
# LOC_OS06G16330-cb003 = system: LOC_OS06G16330-cb003
# Chain of LOC_OS06G16330-cb003 (as listed by the source): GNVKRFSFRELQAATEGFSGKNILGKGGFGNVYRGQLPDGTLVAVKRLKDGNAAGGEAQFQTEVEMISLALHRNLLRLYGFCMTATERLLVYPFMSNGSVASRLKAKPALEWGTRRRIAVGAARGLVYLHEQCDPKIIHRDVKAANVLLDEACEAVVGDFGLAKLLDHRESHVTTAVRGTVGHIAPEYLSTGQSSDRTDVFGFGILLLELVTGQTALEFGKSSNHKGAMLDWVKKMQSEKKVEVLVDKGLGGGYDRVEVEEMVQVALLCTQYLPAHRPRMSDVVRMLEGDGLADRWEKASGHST
# In short: as §1
# LOC_OS06G22820-cb001 = system: T3, LOC_OS06G22820-cb001
# T3 sequence (whole entry): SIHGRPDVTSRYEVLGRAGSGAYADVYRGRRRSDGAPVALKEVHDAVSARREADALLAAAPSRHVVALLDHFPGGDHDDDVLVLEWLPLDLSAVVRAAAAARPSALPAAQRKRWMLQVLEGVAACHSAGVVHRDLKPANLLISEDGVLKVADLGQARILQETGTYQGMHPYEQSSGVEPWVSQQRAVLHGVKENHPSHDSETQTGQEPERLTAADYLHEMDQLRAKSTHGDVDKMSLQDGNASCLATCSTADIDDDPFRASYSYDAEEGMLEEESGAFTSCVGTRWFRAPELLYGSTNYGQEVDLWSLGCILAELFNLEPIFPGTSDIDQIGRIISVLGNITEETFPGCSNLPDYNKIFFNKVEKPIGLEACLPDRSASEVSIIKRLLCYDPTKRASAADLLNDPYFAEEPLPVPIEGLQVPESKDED
# In short: as §1
# LOC_OS07G06570-cb004 = system: LOC_OS07G06570-cb004
# In short: as §1
# LOC_OS07G07230-cb001 = system: LOC_OS07G07230-cb001
# In short: as §1
Compound,thermal shift delta Tm (LOC_OS02G45750-cb003),thermal shift delta Tm (LOC_OS02G54510-cb004),thermal shift delta Tm (LOC_OS03G04050-cb001),thermal shift delta Tm (LOC_OS03G12390-cb001),thermal shift delta Tm (LOC_OS03G27990-cb004),thermal shift delta Tm (LOC_OS03G50450-cb001),thermal shift delta Tm (LOC_OS03G50810-cb003),thermal shift delta Tm (LOC_OS04G35114-cb001),thermal shift delta Tm (LOC_OS04G38480-cb003),thermal shift delta Tm (LOC_OS04G41100-cb001),thermal shift delta Tm (LOC_OS04G57630-cb004),thermal shift delta Tm (LOC_OS05G07850-cb002),thermal shift delta Tm (LOC_OS05G16824-cb004),thermal shift delta Tm (LOC_OS05G28520-cb001),thermal shift delta Tm (LOC_OS05G30820-cb001),thermal shift delta Tm (LOC_OS05G43570-cb004),thermal shift delta Tm (LOC_OS06G16330-cb003),thermal shift delta Tm (LOC_OS06G22820-cb001),thermal shift delta Tm (LOC_OS07G06570-cb004),thermal shift delta Tm (LOC_OS07G07230-cb001)
CN(C)CCCn1cc(C2=C(c3c[nH]c4ccccc34)C(=O)NC2=O)c2ccccc21,0.99 °C,0.36 °C,0.65 °C,0.12 °C,0.5 °C,1.02 °C,0.83 °C,1.37 °C,-0.32 °C,0.65 °C,0.12 °C,3.88 °C,1.25 °C,0.24 °C,0.37 °C,0.07 °C,0.14 °C,0.44 °C,0.94 °C,0.81 °C
O=C(Nc1cc(C(F)(F)F)cc(C(F)(F)F)c1)c1cc(Cl)ccc1O,0.1 °C,-0.16 °C,0.55 °C,1.46 °C,0.24 °C,0.5 °C,0.7 °C,0.29 °C,0.16 °C,0.52 °C,-0.05 °C,-0.13 °C,-0.94 °C,0.78 °C,0.67 °C,0.76 °C,0.52 °C,0.91 °C,1.68 °C,-0.11 °C
c1ccc(-c2[nH]ncc2-c2ccnc3ccccc23)nc1,0.48 °C,0.4 °C,0.67 °C,0.41 °C,0.25 °C,0.76 °C,0.28 °C,0.25 °C,2.34 °C,0.99 °C,0.26 °C,3.02 °C,0.42 °C,0.19 °C,0.24 °C,0.65 °C,-2.93 °C,0.08 °C,0.81 °C,0.53 °C
N#C/C(=C\c1ccc(O)c(O)c1)C(=O)NCc1ccccc1 [AG-490 (Tyrphostin B42)],0.05 °C,0.41 °C,0.78 °C,0.12 °C,0.27 °C,-0.29 °C,0.09 °C,-0.45 °C,0.47 °C,0.43 °C,-1.22 °C,-1.56 °C,-18.1 °C,1.95 °C,0.64 °C,0.9 °C,-0.03 °C,1 °C,2.29 °C,0.61 °C
COc1c(C)c(C(=O)c2ccc(N)c(C(=O)O)c2)n2ccccc12,0.38 °C,0.3 °C,0.46 °C,-0.07 °C,0.21 °C,0.58 °C,0.22 °C,0.79 °C,0.31 °C,0.29 °C,0.19 °C,0.78 °C,-2.73 °C,0.86 °C,0.51 °C,0.58 °C,-0.18 °C,0.47 °C,1.2 °C,0.36 °C
O=c1c(O)c(-c2cc(O)c(O)c(O)c2)oc2cc(O)cc(O)c12 [Myricetin],0.6 °C,-0.42 °C,1.12 °C,1.2 °C,1.89 °C,2.61 °C,-0.73 °C,2.51 °C,3.89 °C,0.92 °C,0.92 °C,4.43 °C,1.57 °C,0.55 °C,0.97 °C,1.55 °C,6.62 °C,1.33 °C,-1.03 °C,0.47 °C
